Assay results as given in the supplement of paper PMC12632987.

T1: USP38, Q8NB14
T1 chain: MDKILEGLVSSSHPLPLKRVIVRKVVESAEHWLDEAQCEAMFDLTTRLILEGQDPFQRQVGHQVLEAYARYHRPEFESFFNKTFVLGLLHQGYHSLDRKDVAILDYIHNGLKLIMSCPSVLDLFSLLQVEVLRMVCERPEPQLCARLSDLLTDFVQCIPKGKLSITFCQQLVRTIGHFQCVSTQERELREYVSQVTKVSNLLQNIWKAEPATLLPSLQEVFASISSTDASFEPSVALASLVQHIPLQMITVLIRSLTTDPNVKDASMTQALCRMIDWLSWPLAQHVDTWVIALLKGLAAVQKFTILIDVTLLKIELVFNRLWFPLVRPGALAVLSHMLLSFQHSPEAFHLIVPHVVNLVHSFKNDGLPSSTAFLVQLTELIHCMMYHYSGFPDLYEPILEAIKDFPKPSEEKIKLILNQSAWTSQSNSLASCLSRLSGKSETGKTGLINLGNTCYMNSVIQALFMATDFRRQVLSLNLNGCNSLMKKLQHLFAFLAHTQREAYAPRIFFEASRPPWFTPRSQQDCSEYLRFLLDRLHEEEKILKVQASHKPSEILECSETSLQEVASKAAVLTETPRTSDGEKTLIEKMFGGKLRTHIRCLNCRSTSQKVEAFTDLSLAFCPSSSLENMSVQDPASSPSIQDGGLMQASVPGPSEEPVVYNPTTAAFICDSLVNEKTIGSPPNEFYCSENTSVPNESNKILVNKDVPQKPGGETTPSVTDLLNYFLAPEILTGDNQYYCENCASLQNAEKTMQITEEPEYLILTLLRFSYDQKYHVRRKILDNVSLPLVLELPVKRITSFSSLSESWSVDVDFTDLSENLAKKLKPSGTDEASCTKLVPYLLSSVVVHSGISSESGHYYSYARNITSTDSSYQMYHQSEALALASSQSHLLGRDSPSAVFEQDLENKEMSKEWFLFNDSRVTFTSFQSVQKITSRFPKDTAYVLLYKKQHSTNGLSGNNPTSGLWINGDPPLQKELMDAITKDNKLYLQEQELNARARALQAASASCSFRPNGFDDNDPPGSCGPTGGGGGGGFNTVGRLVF

B1: usp_38_diff_out_4_99_572 (protein)
chain: EREEMVERMKELTERLKELTARAKAARALPPAERAAAAAALREELDRLAREAGEIYFRARDSGDKELIEEVGKVADEFVDAYLEAGTALNELEAEVDAAA
B2: usp_38_diff_out_5_164_594 (protein)
chain: GVDAALAEIDKITEEAIKKMEELLEKAKKNPEQLDEYKKKLTEITNEALDKINATTTAALEAHPEQADTILAHYDKQVTKMLTKYQEALDEIEKLKKEKE
B3: usp_38_diff_out_4_99_565 (protein)
chain: EKERMVEEVRRLTERARELLERARAAFELPPEERRRTAEELARELDELARRMGAIAFAARDSGDPELIKAVNEEADEFVDAYTEAATALNELRHLVLQEE
B4: usp_38_diff_out_4_99_573 (protein)
chain: KKEELVEEVKRLTEEVKEIKKEAEAAKSLPLEERRATAEELRRRLDELARRMGEIYFEARDSGDEELIEAVEEEADKFVDEYLKAGTALNELESEVLEAE
B5: usp_38_diff_out_5_164_593 (protein)
chain: GVEEYLEELEKITEEAIKKLKELLEEAKKDPSKLEEYKKKATELVNEAIDKMNEITTEALEKHPEKADEILEHYDRQVTRLLTEYQKVMDEIEKIKKELE
B6: usp_38_diff_out_4_99_570 (protein)
chain: KKEELVERAKELKERAEELLKEAKKARELSTEERAKKAAEIDKELDELAKEMGEIYFEARDSGDEELIEAVTEVADEFVKAYEKAATELFELQAEVQEEQ
B7: usp_38_diff_out_4_99_578 (protein)
chain: EKEKKVEELKKLTEKAKELKKEAEAAKTLSLEERKKKAEELRKELDKIAEEAAKIYFEARESGDKELIEAVEKEAKKFVDAYLEAGTALNELQHEVDEAE
B8: usp_38_diff_out_4_99_577 (protein)
chain: EKEKKVEEVKKIKEELKKLKEEAEAAKKLPLEERKKVAEELSKRLDELAKRLGKIYFEARDTGDKELIKAVTEEANKAVDEYLKAATALNELQSLVDEER
B9: usp_38_diff_out_5_164_600 (protein)
chain: SVEESLAEIDKITAELKEELKALLAEAKENPEKLKEYKKKMTEKMNEAIDKMNEITTKTLEAYPEQADTILAHYDRRMTEMLTAYNEAMKELEALEKELA
B10: usp_38_diff_out_5_164_602 (protein)
chain: SLEEYLKEMDELTKELIEELKKLVEEAKKNPEKLEEYKKKINEKTNEAIDKMNEITTKALEEFPEKAEEILKHYSEQIDKMLEAKNAAMKELDALKKAQA
B11: usp_38_diff_out_5_164_582 (protein)
chain: GVEEYLAEMEAIRDETIAKLDALLAEAKENPEKLDEYKKEITDTTNEAINRMTEVTTRALEEHPEKAEEILARYSELMDELLTHYNAVMEELEKLKEELE
B12: usp_38_diff_out_5_164_586 (protein)
chain: TVEAAKKQMDEITEKLIKELKKLKEEAEKDPSKLDEIEKEANEKTNKAIDEMTAITTETLEANPEKADEILAHYSEQIDKMLKEYQELMDYIKKLKEEKE
B13: usp_38_diff_out_4_99_566 (protein)
chain: MKEELVKKVKELKKKAEELKKKAEEAFKLDHEERKKVAEELEKELDEIAKEMGAIYFSARDSGDAELIKAVQKEADEFVDAYNEAATALNELRHLVLEEE
B14: usp_38_diff_out_5_164_605 (protein)
chain: GVEEALERLERIREELKKELDELLEEAKKNPEKLEEYKKKVTEKVNEAIDEMNEVTTAALEAHPERADEILAHYDEVVTEMLEHYNKVMEELEKLKKEYE
B15: usp_38_diff_out_5_164_603 (protein)
chain: AVEAALAEMDAIAAELKKELEKLLEEAKKNPEKLEEYKKKLTEATNAALDRLNATTTAALEAAPERADEILAHYDRVVTEMLTKYQEAKEELEKLKKEAA
B16: usp_38_diff_out_4_99_571 (protein)
chain: EKEKIVEEVKKLKEEAEKLLKEAKEAKKLSTEERRKKAEEIRKKLDELAKEMGKLYFEARDSGDKELIEEVNKEADEFVDAYEKAATELFELEAEVEEEE
B17: usp_38_diff_out_5_164_584 (protein)
chain: EVEEAFKEMDALTEETIKKLNELLKEAKENPEKAEEYLKEATSLVNSALDKLNEITTETLEKHPEKAEEILKHYDERVTKLLTEYQKVKEEIQKIIEEAK
B18: usp_38_diff_out_5_164_589 (protein)
chain: GVEKYLEEIDKLTEEAIAKIKELLAEAKKNPEKLDEVEKEIKELTDKTLDEINKITTEALEKFPEKAEEILSHYDEQVTKLLTAYQAALDELAKLKKEKA
B19: usp_38_diff_out_5_164_583 (protein)
chain: GVEEYLARLDAIKKETIEELDKLLEEAKKNPEKLEEYKKKITEITNKAINEMTKVTTEALEEFPEQAETILAHYSERIDELLKHYNEVMKELEKLKKELE
B20: usp_38_diff_out_5_164_588 (protein)
chain: GLEEYLEEIDKITEETIEKLKKLLEEAKKNPEKLEEYEKEIEKLTEEALDKINEVVTEALEKHPEKAEEILAHYDEQVTRLLTAYQEAKKELEKLKKEKE
B21: usp_38_diff_out_5_164_592 (protein)
chain: GVEKYLEELQKITDEAIKELKELLEEAKENPEKLEEYKKKATEKTNEAIDKMNEITTKALEEHPEQADTILAHYDEQVTKLLTEYNEVLKEIEELKKKKE
B22: usp_38_diff_out_4_99_574 (protein)
chain: EKEEKVKKAEEIAKKLEELLKEAKKARELSTEERRKKAEEIRKELDELAKELGKIYFEARDSGDKELIKEVEEVAKKAVDAYEKAATELFELEDEVQQEE
B23: usp_38_diff_out_5_164_587 (protein)
chain: MVEEYLKEMEKITEEAIKKLEELLAEAKKNPEKLDEYKKEIEKLVEKALNEINELVTKALEENPEKAEEILKKYDELVTKLLTAYQKAMKELEALKKEKA
B24: usp_38_diff_out_5_164_599 (protein)
chain: SLEEYLRRMEEIREKLIKELKELLEEAKKNPEKLEEIKKEVEKKTEEALNEMNEITTAALEAYPERAEEILRHYSEQVEKMLTEYQEVMEELEKLEKEKK
B25: usp_38_diff_out_5_164_604 (protein)
chain: AVEEALAKMKAITEELKKKFDELLAEAKKNPEKLDEYKKEVTEALNKAIDEMNEVTTAALEAAPEQADTILAAYDENVTEMLTHYQAVMDELKALEKEAA
B26: usp_38_diff_out_5_164_596 (protein)
chain: SVEEALKELTELTDKTIAEIDKLVAEAKKNPEKLDEYEKQLTETTNEAIDKMNEITTKALEANPEKADEILSHYDEQMTRLLTRYAEAKAEIEALKKALE
B27: usp_38_diff_out_4_99_580 (protein)
chain: EKEKKVKELKKLTEEAKKIKEEAEAAKSLPLEERKKKAEELRKRLDELAKRAAAIYFEARDSGDEELKKAVEEEADKFVDAYLEAGTALNELEHLVLEEE
B28: usp_38_diff_out_4_99_579 (protein)
chain: EKEKMVERLKELTKRAERLREEAEAAFSLPLEERRELAERLREELDRLAEEAAEIYFEARDSGDEELIKAVEKEADKFVDAYLAAGTALNELEHLVLEEE
B29: usp_38_diff_out_4_99_575 (protein)
chain: EKEEMVERVKRLTEEVRRLLEEVEAARTLSPEERRALAERASAELDRLAEEMGKIYFEARDSGDKELIKAVTEAGDEFVDAYERAGLALAELRNEVDEES
B30: usp_38_diff_out_4_99_569 (protein)
chain: EKEKKVKEVKKIKEKIEELLKEAEEAEKLSVEERRKKAEEIRKELDELAKKLGKLYFEARDSGDKELIEAVNKEADKAVDAYKEAATKLHELEAKVQEEE
B31: usp_38_diff_out_4_99_568 (protein)
chain: MKEEKVKEVKELTERAKELLEKAKEAFELSHEERKKKAEELRKELDELAKRMGAIYFEARDSGDEELIEAVTEEADEFVDAYNEAAEALNLLEHEVLEEE
B32: usp_38_diff_out_5_164_585 (protein)
chain: GVEEAKKKMTELTEETIKKLEELLKKAKENPEKAEEYLKEANKLVQEALDELNRITTETLEAHPEQAEEILAHYSEQVTKLLTKYQEVMKEIKEIIKKAK

Target: T1, USP38, Q8NB14
Assay: median log2 fold change of GCK-ALFA target abundance (FLAG IP / Myc IP barcode read proportion) (log2 ratio); each designed protein is fused to an ALFA-tag nanobody in HEK293 cells to bring the named protein to FLAG-tagged glucokinase (GCK); Myc marks an untargeted standard; higher = target protein stabilised (more abundant)
Conditions: target protein: 3xFLAG-MCP-GCK-ALFA reporter; HEK293 landing pad (RPLP)
Outline: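 An ALFA-nanobody-fused binder library was recombined into HEK293 landing-pad cells and induced with 2 μg mL^−1 doxycycline. Cells were transfected with a plasmid expressing a FLAG-tagged target and a Myc-tagged standard. After 48 h, lysates underwent anti-FLAG and anti-Myc immunoprecipitation, and circular RNA barcodes were reverse transcribed, amplified and sequenced. Target abundance is the per-binder median log2 ratio of FLAG to Myc barcode read proportions. Barcodes needed ≥10^−7 proportion in both replicates, binders ≥3 barcodes per replicate, and a 10^−6 pseudocount was added; the two replicates were pooled.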

Binder	median log2 fold change
B1	0.235
B2	-0.474
B3	0.126
B4	0.007
B5	-0.211
B6	-0.0709
B7	-0.163
B8	-0.345
B9	-0.0274
B10	0.277
B11	-0.0672
B12	-0.179
B13	0.0841
B14	-0.0369
B15	-0.21
B16	-0.355

Binder	median log2 fold change
B17	-0.0565
B18	-0.351
B19	0.0633
B20	0.25
B21	0.0989
B22	-0.356
B23	-0.281
B24	-0.404
B25	-0.333
B26	-0.12
B27	0.145
B28	-0.154
B29	-0.45
B30	-0.151
B31	-0.28
B32	0.00563
